# Assay results from PubChem BioAssay.
# Values without a mark were called inactive. For some assays here: Results with a measured potency or affinity are listed apart. Activity calls are given as the source filed them. Unless noted, no rule for the calls is given here.
# Key:
# [1] = antimalarial activity against Dd2 strain (AID 2302;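 active = growth inhibition above 50% at the single 2 µM test dose, taken to imply half-maximal potency below 2 µM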;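 also: 0% = DMSO untreated growth and 100% = chloroquine plus artemisinin killed control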); conditions: P. falciparum Dd2 in RBCs, LDH growth readout, 72 h; at 2 µM; hits give high values
# [2] = HepG2 cytotoxicity, primary screen, cytotoxicity control for P. falciparum antimalarial project, cell-based, ATP luminescence (AID 2303;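 active = inhibition above 50%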;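 also: 0% = DMSO wells and 100% = digitonin-killed cells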); conditions: HepG2 viability, 24-48 h, at 10 µM, hits give high values
# [3] = biological target: L-lactate dehydrogenase (Plasmodium falciparum (isolate CDC / Honduras)) (UniProt Q27743); assay: PfLDH activity inhibition – cell lysate, 3D7 strain, counter-screen for P. falciparum growth inhibition project (AID 2304);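 also: 0% = vehicle and 100% = reference inhibitor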; conditions: P. falciparum 3D7 crude extract, LDH APAD/NBT absorbance; at 2 µM; hits give high values
# [4] = inhibition of 3D7 malaria parasite growth – strain 3D7 (AID 2306);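 also: 0% = DMSO wells and 100% = chloroquine plus artemisinin control wells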; conditions: P. falciparum 3D7 erythrocytic growth, LDH absorbance, 72 h; at 2 µM; hits give high values
# [5] = biological target: Calcium-dependent protein kinase 1 (Plasmodium falciparum (isolate 3D7)) (UniProt P62344); assay: PfCDPK1 kinase inhibitors, biochemical, TCAMS library (AID 1159585; cut-off not given, nearly all actives have IC50 up to about 0.98 µM;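 also: inhibitors leave more ATP so luminescence rises with inhibition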); conditions: recombinant PfCDPK1, Kinase-Glo ATP depletion luminescence
# [6] = biological target: Plasmodium falciparum protein kinase 6 (PK6, PF3D7_1337100) (UniProt Q8IDW1); assay: PfPK6 kinase inhibitors, biochemical, TCAMS library (AID 1159586); conditions: recombinant PfPK6, Kinase-Glo ATP depletion luminescence
# [7] = biological target: Protein kinase 7 (PK7), Plasmodium falciparum 3D7 (PF3D7_0213400) (UniProt Q7YTF7); assay: inhibition of Plasmodium PK7 catalytic activity – biochemical, TCAMS antimalarial set, Kinase-Glo luminescence (AID 1159587); conditions: recombinant PfPK7, Kinase-Glo ATP depletion luminescence
# [8] = biological target: Calcium-dependent protein kinase 4 (Plasmodium falciparum (isolate 3D7)) (UniProt Q8IBS5); assay: PfCDPK4 kinase inhibitors, biochemical, TCAMS library (AID 1159588; cut-off not given, nearly all actives have IC50 up to about 0.91 µM); conditions: recombinant PfCDPK4, Kinase-Glo ATP depletion luminescence
# Calcium-dependent protein kinase 4 (Plasmodium falciparum (isolate 3D7)), sequence (Q8IBS5 whole entry, looked up): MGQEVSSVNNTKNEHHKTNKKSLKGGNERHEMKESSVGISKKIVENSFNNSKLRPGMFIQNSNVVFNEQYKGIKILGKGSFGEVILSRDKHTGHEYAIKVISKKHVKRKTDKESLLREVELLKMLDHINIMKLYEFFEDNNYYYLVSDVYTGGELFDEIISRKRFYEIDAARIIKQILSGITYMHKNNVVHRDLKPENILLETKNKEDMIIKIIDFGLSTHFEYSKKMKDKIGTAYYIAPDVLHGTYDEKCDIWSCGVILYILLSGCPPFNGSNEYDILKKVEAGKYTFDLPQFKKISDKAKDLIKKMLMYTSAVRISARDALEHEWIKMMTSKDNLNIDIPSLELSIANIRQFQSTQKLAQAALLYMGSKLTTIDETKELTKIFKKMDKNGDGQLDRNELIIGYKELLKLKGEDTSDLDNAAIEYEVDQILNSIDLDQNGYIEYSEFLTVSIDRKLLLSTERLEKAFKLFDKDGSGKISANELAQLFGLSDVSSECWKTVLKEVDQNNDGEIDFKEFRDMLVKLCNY
# L-lactate dehydrogenase (Plasmodium falciparum (isolate CDC / Honduras)), sequence (Q27743 whole entry, looked up): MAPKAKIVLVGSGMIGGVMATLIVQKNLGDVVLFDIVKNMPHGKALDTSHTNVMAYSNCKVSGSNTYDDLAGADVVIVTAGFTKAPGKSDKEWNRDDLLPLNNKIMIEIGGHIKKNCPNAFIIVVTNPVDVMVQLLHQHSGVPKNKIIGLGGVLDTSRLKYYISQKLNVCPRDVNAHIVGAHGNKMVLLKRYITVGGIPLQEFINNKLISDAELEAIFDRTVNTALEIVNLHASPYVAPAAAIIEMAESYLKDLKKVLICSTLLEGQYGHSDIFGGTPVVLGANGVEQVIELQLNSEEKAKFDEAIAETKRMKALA
# Protein kinase 7 (PK7), Plasmodium falciparum 3D7 (PF3D7_0213400), sequence (Q7YTF7 1-343): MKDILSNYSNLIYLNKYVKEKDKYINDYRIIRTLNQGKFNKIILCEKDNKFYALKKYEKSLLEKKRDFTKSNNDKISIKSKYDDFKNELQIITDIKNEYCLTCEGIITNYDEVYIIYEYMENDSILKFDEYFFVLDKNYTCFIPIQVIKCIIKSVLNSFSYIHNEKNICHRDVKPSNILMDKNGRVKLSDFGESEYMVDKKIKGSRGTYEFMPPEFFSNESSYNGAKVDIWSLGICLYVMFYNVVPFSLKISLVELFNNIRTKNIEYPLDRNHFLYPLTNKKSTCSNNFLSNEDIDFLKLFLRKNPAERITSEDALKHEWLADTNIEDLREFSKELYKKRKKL
# Plasmodium falciparum protein kinase 6 (PK6, PF3D7_1337100), sequence (Q8IDW1 1-305): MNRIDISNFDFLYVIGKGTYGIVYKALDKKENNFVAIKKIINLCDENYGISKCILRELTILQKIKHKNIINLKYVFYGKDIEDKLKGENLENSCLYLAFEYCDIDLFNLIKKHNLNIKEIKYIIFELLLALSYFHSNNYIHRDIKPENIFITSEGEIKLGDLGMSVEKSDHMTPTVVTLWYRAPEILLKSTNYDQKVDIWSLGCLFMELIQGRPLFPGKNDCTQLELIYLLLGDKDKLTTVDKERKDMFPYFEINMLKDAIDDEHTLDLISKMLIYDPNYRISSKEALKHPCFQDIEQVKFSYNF
# Calcium-dependent protein kinase 1 (Plasmodium falciparum (isolate 3D7)), sequence (P62344 whole entry, looked up): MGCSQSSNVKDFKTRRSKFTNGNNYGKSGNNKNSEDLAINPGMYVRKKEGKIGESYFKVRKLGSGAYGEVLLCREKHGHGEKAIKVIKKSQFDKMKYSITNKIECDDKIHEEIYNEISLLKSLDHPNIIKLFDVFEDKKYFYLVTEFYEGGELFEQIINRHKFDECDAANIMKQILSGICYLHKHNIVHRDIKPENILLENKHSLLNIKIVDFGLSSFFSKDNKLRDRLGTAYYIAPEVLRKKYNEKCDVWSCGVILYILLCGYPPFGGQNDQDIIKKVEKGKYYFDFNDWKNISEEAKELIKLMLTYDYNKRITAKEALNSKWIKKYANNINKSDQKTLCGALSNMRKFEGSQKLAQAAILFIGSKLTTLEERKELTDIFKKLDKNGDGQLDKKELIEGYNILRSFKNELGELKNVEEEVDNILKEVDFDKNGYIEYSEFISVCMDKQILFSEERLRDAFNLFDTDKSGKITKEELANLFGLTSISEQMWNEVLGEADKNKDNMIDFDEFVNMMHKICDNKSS
SMILES,growth inhibition [1],inhibition [2],inhibition [3],growth inhibition [4],outcome [5],outcome [6],outcome [7],outcome [8]
COc1cccc(CNC(=O)[C@H]2CNCCN2C(=O)CCCc2ccccc2)c1,95% (active),56% (active),2%,91% (active),inactive,inactive,inactive,inactive
O=C(Nc1ccccc1)OCCOc1ccc(CC2SC(=O)NC2=O)cc1 (stereo not given),-6%,1%,-3%,100% (active),inactive,inactive,inactive,inactive
OCCN1CCN(C(=S)NC2CCCCC2)CC1,-1%,49%,1%,93% (active),inactive,inactive,inactive,inactive
CC(C)c1ccc(N2CCN(CCCCNC(=O)c3ccc(NC(=O)c4cc(Cl)cc(Cl)c4)cc3)CC2)cc1,86% (active),12%,8%,101% (active),inactive,inactive,inactive,inactive
N#Cc1cccc([C@H](O)[C@@H]2CN(CCC3CCCCC3)CC[C@@]2(O)c2ccccc2)c1,100% (active),-5%,3%,98% (active),inactive,inactive,inactive,inactive
CN(Cc1cccc(C#N)c1)C1CCN(c2cc(NC(=O)c3cccc(F)c3)ccn2)CC1,15%,-1%,-3%,98% (active),inactive,inactive,inactive,inactive
CN1CCCN(Cc2ccc(-c3ccc(NC(=O)c4cccc(C#N)c4)cc3)cc2)CC1,67% (active),46%,-8%,97% (active),inactive,inactive,inactive,inactive
CNc1ccc(CNCc2cccc(-c3ccc(-c4nc5c(C)cccc5[nH]4)cc3)c2)cc1,83% (active),26%,-4%,102% (active),inactive,inactive,inactive,inactive
CC(C)Sc1nc2c(c(=O)n1CCc1ccccc1)C1(CCCC1)Cc1ccccc1-2,88% (active),-3%,-4%,102% (active),inactive,inactive,inactive,inactive
O=C(Nc1cccc(-c2ccc(-c3nc4ccccc4[nH]3)cc2)c1)c1cccnc1,1%,18%,-5%,100% (active),inactive,inactive,inactive,inactive
